Source: PubChem BioAssay (NCI)
The panel holds about 83,000 compounds, 20% with a hit somewhere; the sample as a whole holds those more often.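 Results are percent growth after 48 hours of single-concentration exposure. 100 means growth as in untreated cells, lower positive values show inhibition; negative values down to -100 show cell death.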 A number with no mark means an inactive call. The source made the active and inactive calls. How the source made its calls: active means growth percent below 10; inactive means the rest.

Tests used:
Assay in all cases: NCI-60 one-dose screen, 48 h (100 = growth as untreated, 0 = no growth, -100 = all killed)
Conditions in all cases: 10 µM unless noted
[1] = tested on: SR leukemia
[2] = tested on: RPMI-8226 leukemia
[3] = tested on: OVCAR-8 ovarian
[4] = tested on: OVCAR-5 ovarian
[5] = tested on: OVCAR-4 ovarian
[6] = tested on: SK-OV-3 ovarian
[7] = tested on: IGROV1 ovarian
[8] = tested on: OVCAR-3 ovarian
[9] = tested on: HS 578T breast
[10] = tested on: NCI/ADR-RES ovarian

SMILES	growth [1]	growth [2]	growth [3]	growth [4]	growth [5]	growth [6]	growth [7]	growth [8]	growth [9]	growth [10]
COCCn1cc(-c2csc(-c3c[nH]c4ccc(F)cc34)n2)c2cccnc21	9.53% (active)	21.4%	34%	60.9%	37.6%	49.7%	42%	15.2%	52.2%	7.39% (active)
COc1cc(/C=C/C(=O)c2cccc(-n3cc(-c4ccc(Cl)cc4)[nH]c3=O)c2)ccc1O	33%	5.06% (active)	46.5%	91.4%	57%	97.9%	-10.6% (active)	3.36% (active)	76.5%	35.4%
N#Cc1ccc(/C=C/c2cn(-c3ccccc3)nc2-c2cccc([N+](=O)[O-])c2)cc1	66.5%	74.8%	44.1%	64.2%	33.1%	69.8%	51.2%	70%	76.2%	62.8%
CN1CCN(c2ccc(NC3=CC(=O)c4ncncc4C3=O)cc2)CC1	-5.62% (active)	-29.1% (active)	-53.2% (active)	-92.3% (active)	-99% (active)	-63.7% (active)	-86.6% (active)	-58.6% (active)	-19.6% (active)	-20.4% (active)
CC(=O)N1N=C(c2ccc(Nc3nc(Nc4ccc(F)cc4)nc(Nc4ccc(F)cc4)n3)cc2)CC1c1ccc(N(C)C)cc1 (stereo not given)	-4.86% (active)	4.52% (active)	27.6%	78.4%	62.2%	90.6%	48%	69.5%	62.9%	27.5%
O=C1C=C(SCCO)C(=O)c2ccccc21	-16.1% (active)	12.9%	28.9%	87.7%	39.1%	105%	68.6%	-3.21% (active)	2.8% (active)	4.12% (active)
Cc1cc(O)c(=O)cc2c1C[C@H]1CC(C)(C)/C=C/C[C@]3(C)Oc4cc(=O)c(O)cc(C)c4C[C@H]3C[C@H](O)[C@@]1(C)O2	12.4%	3.46% (active)	5.84% (active)	18.9%	9.54% (active)	-5.53% (active)	11.2%	15.5%	30%	0.831% (active)
CCOC(=O)NC(=S)n1oc(=O)c2ccccc21	114%	101%	102%	96.6%	96.5%	104%	100%	105%	104%	105%
CCN1CCN(CCNc2nccc(-c3c(-c4ccc(F)c(O)c4)nc4occn34)n2)S1(=O)=O	29.5%	-22.7% (active)	11.7%	102%	19.8%	54%	44.2%	39.4%	42.6%	12.3%
c1csc(-c2cn3nc(-c4c[nH]c5ccccc45)sc3n2)c1	14.5%	17.1%	29.2%	37.1%	45%	26.4%	30.6%	-7.97% (active)	29.1%	12%
Cn1cc(-c2nc3c(F)cc4[nH]ncc4c3c3c2CCCC3)c(C(F)(F)F)n1	-30.9% (active)	-5.82% (active)	39.4%	65%	73.8%	14.1%	24%	55.2%	18%	60.2%
Cc1ccc(OCCOCCOCCOc2ccc(C)n(O)c2=S)c(=S)n1O	25.6%	31.2%	39.3%	38.5%	20.5%	64.9%	72%	15.9%	56.3%	16.4%
CC1SC(c2ccccc2O)N(NC(=O)CCC(=O)c2nc3ncccc3[nH]2)C1=O (stereo not given)	109%	93.1%	97%	107%	92.8%	92.3%	70.1%	97%	90.2%	89.6%
O=Nc1ccc(NC(=O)Nc2ccc([N+](=O)[O-])cc2)cc1	81.1%	44.1%	91.5%	122%	87.1%	102%	99.5%	98.4%	91.6%	91.6%
COc1cc(/C=C/c2cn[nH]c2-c2ccc(C)cc2)cc(OC)c1OC	12.3%	25.8%	32.8%	85%	78.5%	16.2%	51.9%	15.5%	39.9%	16.7%
CC(C)(C)CC(C)(C)Nc1c(-c2c(O)c3ccccc3oc2=O)nc2sc3ccccc3n12	30.3%	8.98% (active)	22.2%	66.9%	41.9%	30.4%	29.5%	55.2%	30.1%	40.1%
Cc1ccc(O)c(NC(=O)c2cccc(Nc3ccnc(C(F)(F)F)c3)c2)c1	39.8%	-1.23% (active)	73.2%	87.1%	45.3%	72.9%	79.1%	93.2%	93%	40.2%
Cc1nc(N/N=C/c2cn(-c3ccccc3)nc2-c2cc3ccccc3oc2=O)sc1N=Nc1ccccc1	29.9%	89.3%	103%	104%	85.4%	109%	89.1%	92.1%	90.2%	88%
Cn1cc(-c2csc(-c3cn(C)c4ccccc34)n2)c2cnccc21	-0.518% (active)	-18.6% (active)	27.4%	77.4%	68.1%	105%	68.5%	43.9%	97.5%	41.8%
COc1cc(N2C(=O)[C@H](Cl)C2c2ccc(SC)cc2)cc(OC)c1OC (stereo not given in full)	1.95% (active)	3.63% (active)	8.62% (active)	70%	48%	20.4%	27.8%	3.77% (active)	25.1%	-0.874% (active)
COc1cc2c(c(OC)c1OC)C(=O)CC(c1cccc(C(=O)Nc3ccccc3Br)c1)O2 (stereo not given)	64%	68.7%	91.8%	96.5%	70.6%	95.4%	91.6%	97.6%	103%	88.8%
COc1cc(/C=C/C(=O)c2cc(OC)c(OC)c(OC)c2)ccc1Oc1nc2c(c(=O)n(C)c(=O)n2C)n1C	8.62% (active)	6.12% (active)	10.7%	5.82% (active)	19.1%	30.3%	-8.8% (active)	-48.4% (active)	26.7%	0.709% (active)
NS(=O)(=O)c1ccc(C(=O)NN2C(=O)c3ccccc3C2=O)cc1	105%	109%	107%	110%	113%	117%	113%	108%	102%	112%
C=C(C)[C@@H]1CC[C@]2(COC3CCCCO3)CC[C@]3(C)[C@H](CC[C@@H]4[C@@]5(C)C=C(C=O)C(=O)C(C)(C)[C@@H]5CC[C@]43C)[C@@H]12 (stereo not given in full)	-5.54% (active)	-6.13% (active)	-39.2% (active)	-19% (active)	-34.7% (active)	-40% (active)	-64.8% (active)	-65.1% (active)	-24.3% (active)	1.89% (active)
CCCCCc1ccc(S(=O)(=O)Nc2ccc3nc(N)oc3c2)cc1	31.1%	38.4%	53.8%	99.5%	27.3%	81.8%	68.4%	64.5%	73.9%	53%
COC(=O)/C=C1/SC(=Nc2ccc(F)cc2)N(CCc2c[nH]c3ccc(O)cc23)C1=O	-4.72% (active)	4.11% (active)	26.1%	76.3%	30.3%	80.8%	24.6%	21.5%	37.4%	32.7%
CS(=O)(=O)Nc1cc(-c2ccc3ncnc(Nc4ccc(OCc5ccccn5)c(Cl)c4)c3c2)cnc1Cl	-5.01% (active)	-50.3% (active)	14.4%	12.5%	20.9%	-27.1% (active)	-30.6% (active)	-19% (active)	-19.7% (active)	77.7%
